Compound activity as filed in PubChem.
MARV entry inh = inhibitors of Marburg virus binding or cell entry. AID 540276. Potency, µM (highest dose often 37.8 µM), inactives show top-dose activity change, negative = inhibition, most hits filed as inhibitors. 1.8% of 300,000 active. Marburg virus pseudotyped entry inhibition, cell reporter; calls by dose curve; tested in HEK293 cells
VACV mCherry inh = inhibitors of vaccinia virus infection (mCherry reporter signal). Potency, µM (titrated, usually from 36.5 µM), inactives show at the top dose activity change, negative = inhibition, usual class: inhibitors. 0.63% of 310,000 active. Vaccinia virus mCherry reporter infection, fluorescence. AID 720579; calls by dose curve; tested in A549 cells; also: nearly all actives have a fitted effect of over 35% in size
HCV inh = blocks hepatitis C virus; Huh7.5.1 HCVcc-Cre infection, luciferase reporter, 44 h; Potency, µM (doses to about 41.8 µM), for inactives: at the highest dose activity change, negative = inhibition, hits mostly inhibitors; 3.4% of 340,000 active; AID 651820; active = well fitted inhibition curve with a large enough effect; inconclusive = small, poorly fitted or top-dose-only effect, or another doubt; inactive = no such curve, though single readings can be large or run the other way
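Luciferase read-out (15 sec integration) after a 15 min room-temperature substrate step quantifies HCVcc-Cre infection. Cells, 1,000 per well, had compound added 4 h post-plating, then virus at ~0.5 moi, and were cultured 44 h.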
Lassa entry inh = Lassa virus entry inhibition | Lassa virus pseudotype entry inhibition, cell reporter | Potency, µM (series often up to 37.9 µM), without a hit: top-dose activity change, negative = inhibition, usual class: inhibitors | 1.2% of 300,000 active | AID 540256; calls by dose curve; tested in HEK293 cells; also: nearly all actives have a fitted effect of over 50% in size
VACV Venus inh = inhibitors of vaccinia virus (Venus reporter); 0.46% of 330,000 active; Vaccinia virus Venus reporter expression, fluorescence; AID 720580; Potency, µM (top dose mostly 36.5 µM), for the others: top-dose activity change, negative = inhibition, hits mostly inhibitors; calls by dose curve; tested in A549 cells; also: nearly all actives have a fitted effect of over 30% in size
An asterisk follows results filed as active; i = inactive; u = inconclusive; x = no result given; + = active, no number; [ ] = dose if it differs, or a comment. Only some compounds are listed: those with a hit (about 4.6% of all), similar ones and a draw of the others. % is scaled to controls: 0 for no effect and ±100 for the full control effect; potency is read from the fitted curve at half-maximal effect.

SMILES | MARV entry inh | VACV mCherry inh | HCV inh | Lassa entry inh | VACV Venus inh
C=CCN(c1ccccc1)S(=O)(=O)c1cccc(C(=O)N(CC)CC(=O)Nc2c(F)cccc2F)c1 | u | -10% | x | 18µM* | -19%
O=C(Nc1ccc2c(c1)OCCO2)c1ccc(Cl)cc1Cl | u | 1% | -29% | u | 3%
Cc1cccc(C(=O)Nc2nc3c(s2)CCCC3)c1 | u | 1% | x | u | -11%
Cc1ccn2c(Nc3ccccc3)c(-c3ccccn3)nc2c1 | u | 2.2µM* | 8.9µM* | 5.8µM* | -14%
COc1cccc(NC(=O)c2oc3ccccc3c2NC(=O)c2cc3ccccc3o2)c1 | u | -2% | x | 7%[46.1 µM] | -20%
CC1Cc2ccccc2N1C(=O)CSc1nc2c(c(=O)n(C)c(=O)n2C)n1Cc1ccccc1 (centres undefined) | u | -13% | 3.5µM* | u | -3%
COc1ccc(NC(=O)Cn2nnnc2-c2ccccc2F)c(C)c1 | -1%[46.1 µM] | -4% | x | 28%[46.1 µM] | -8%
COC(=O)[C@@H]1C[C@@]23C(=NN=C(SC)C2Nc2ccccc23)N1C(C)=O (some centres undefined) | -23%[14.2 µM] | x | x | x | x
CCOc1ccc(C2C(=O)N(C3CCCCCC3)CC(=O)N2CCc2ccccc2)cc1OC (centres undefined) | x | -9% | x | -26%[46.1 µM] | -9%
CCOc1ccccc1Nc1nc(-c2sc(C)nc2C)cs1 | u | 3.5µM* | u | -5%[46.1 µM] | u
CC1CN(CCC(=O)N2CCCC(C(=O)c3nccn3C)C2)Cc2cc(Cl)ccc2O1 (centres undefined) | x | -17% | x | x | -6%
COc1ccccc1N(C(=O)c1snc(C(N)=O)c1N)C(C(=O)NCc1ccccc1)c1ccc(O)cc1 (centres undefined) | -21%[46.1 µM] | -14% | -23% | 4.5µM* | 4%
COc1cc(/C=C/c2ccc3ccccc3n2)cc(OC)c1OC | x | u | x | x | -26%
COc1ccccc1NC(=O)c1cc(Sc2nncn2C)nc2ccccc12 | -5% | x | -14% | 0% | 11µM*
COc1ccc(-n2c(SCC(=O)c3ccc(Cl)cc3)nc3c([nH]c4ccccc43)c2=O)cc1 | x | -4% | x | u | 11%
CCC1CN(C(=O)N2CCC(C(=O)NCCc3ccc(Cl)cc3)CC2)c2ccccc2O1 (centres undefined) | x | -9% | x | 8%[46.1 µM] | -19%
C(=C\c1nc2ccccc2[nH]1)/c1ccccc1 | u | x | 11µM* | u | x
O=C(c1ccc(F)c(F)c1)N1CCOc2ccc(CN3CCN(CCO)CC3)cc2C1 | x | i | x | x | 0%
C[C@]12CC[C@@H]3c4cc(O)c(O)cc4CC[C@H]3[C@@H]1CC[C@@H]2O | x | -9% | 13µM* | x | -25%
O=C(NC(=O)c1ccccc1)Nc1ccccc1 | 2.8µM* | 0% | 6% | u | -5%
COC(=O)c1cccc(C(=O)NCc2nc(-c3cccc(NC(=O)c4ccoc4C)c3)oc2C)c1 | x | -26% | x | x | -23%
Cc1nc2ccccc2n1CCc1nc2c3ccccc3nc(SCC(=O)NCc3ccco3)n2n1 | 10µM* | x | u | u | x
C=C1C(=O)OC2CC1C(O)CC(C)=CCCC(C)=CC(O)CC2C (centres undefined) | 4µM* | u | 7.1µM* | u | 11µM*
CCN(CC)c1ccc(-c2nn3c(-c4n[nH]c5c4CCC5)nnc3s2)cc1 | u | x | 7.9µM* | u | u
COc1ccccc1OCC(=O)Nc1nc2c(s1)CCCC2 | x | x | -5% | x | x
SMILES | MARV entry inh | VACV mCherry inh | HCV inh | Lassa entry inh | VACV Venus inh
COc1ccc(N2CCN(C(=O)c3ccc4c(=O)n(CCc5ccc(OC)c(OC)c5)c(=O)[nH]c4c3)CC2)cc1 | 11µM* | -22% | 11µM* | -26% | -14%
CCN(CC)CCCCCCCCOC(=O)c1cc(OC)c(OC)c(OC)c1 | 23µM* | u | 0.56µM* | u | u
CCN(CC)S(=O)(=O)c1ccc2oc(Nc3ccc4c(c3)OCCO4)nc2c1 | u | -13% | 10µM* | -21% | -24%
Clc1ccc(OCc2nc3ccccc3n2Cc2ccccc2)c(Cl)c1 | x | -7% | x | 14%[46.1 µM] | 2%
COc1cc(/C=N/NC(=O)CCn2c3ccccc3c3ccccc32)ccc1O | -22% | -24% | 7.9µM* | u | -23%
CCn1c(NCc2cc(Br)ccc2NS(=O)(=O)c2ccc(C)cc2)nc2ccccc21 | u | x | 10µM* | u | -24%
COC(=O)c1cc(C)[nH]c2c(C)cc3nc4ccccc4c3c12 | u | u | 10µM* | 22%[46.1 µM] | -26%
CCC(=O)N1CCc2cc(CNS(=O)(=O)c3ccccc3F)ccc21 | x | 0%[7.34 µM] | x | -2%[46.1 µM] | -12%[7.34 µM]
N#C[C@H](C(=O)NC1CC1)c1nc2ccccc2nc1N1CCN(C/C=C\c2ccccc2)CC1 | 0% | x | x | x | x
COCCNC(=S)N1CCc2cc(OC)c(OC)cc2C1COc1ccc(C(C)C)cc1 (centres undefined) | 13µM* | -23% | u | u | -24%
COC(=O)c1cn([C@@H]2C[C@@H](C(=O)Nc3cccc(SC)c3)N(C3CCCC3)C2)nn1 | x | -7% | x | x | -1%
O=C(O)CCCC(=O)OCCCCc1cccs1 | 2% | x | -4% | 8% | x
COc1cc2c(cc1OC)C1C(=O)c3c(cc4c(c3O)C=CC(C)(C)O4)OC1CO2 (centres undefined) | x | 4% | x | x | 12%
COc1ccc(C(=O)N2CCc3cc4c(cc3C2C)OCCCO4)cc1 (centres undefined) | x | -29% | 1.6µM* | x | -22%
COc1ccc(C(=O)Nc2nc(-c3ccccn3)cs2)cc1S(=O)(=O)N1CCOCC1 | x | x | 11µM* | x | x
CCN1C/C(=C/c2cccs2)c2nc3ccccc3c(C(=O)O)c2C1 | 7%[46.1 µM] | i | 18% | -2% | 6%
COc1ccc([N+](=O)[O-])cc1NC1C2CC3CC(C2)CC1C3 (centres undefined) | -5% | x | -14% | -18% | x
CC1CN(CCCSc2ccc(Cl)cc2)CC(C)O1 (centres undefined) | -25%[46.1 µM] | -8% | 13µM* | -7% | -19%
CC(C)NC(=O)NC1N=NC(Nc2ccc(Cl)cc2)=N1 (centres undefined) | 1%[46.1 µM] | x | x | x | x
COCCn1c(C)cc(C(=O)CSc2nc(C)c(C)c(C)n2)c1C | 13%[46.1 µM] | -19% | -5% | -5% | -13%
COc1cc(NC(=O)N2CCC(CN3CCCC3)CC2)cc(OC)c1OC | x | -5% | x | u | -7%
CCc1ccc2[nH]c(=O)c(CN(CCCN3CCOCC3)C(=O)Nc3cccc(Cl)c3)cc2c1 | 18µM* | x | 10µM* | u | u
O=C(OCc1ccco1)c1ccc2c(c1)N(Cc1ccc([N+](=O)[O-])cc1)C(=O)c1ccccc1S2 | x | -14% | x | -10%[46.1 µM] | 3%
CC(C)Nc1ccc(-c2nc(-c3ccccn3)no2)cc1[N+](=O)[O-] | -18%[46.1 µM] | -4% | x | 11%[46.1 µM] | 6%
